Measurements: PubChem BioAssay (EPA / NIEHS)
Several values for one entry are separate records, joined by “and”; a condition that tells them apart may be missing. Identical values can stand only once. Records with an inconclusive call do not appear. Activity calls are given as the source filed them. How the source made its calls: active means hit-call score of the fitted dose curve at least 0.9, where 1 is the maximum; inconclusive means response in the unintended direction; inactive means score below 0.9.

Each compound was assayed against human Tyrosine Protein Kinase Receptor Tie-2 (Tie2), TEK (gene 7010) (UniProt Q02763) (assay: NVS_ENZ_hTie2: NovaScreen (NVS) Enzymatic Assay for human Tyrosine Protein Kinase Receptor Tie-2 (Tie2) (AID 2283225)).
human Tyrosine Protein Kinase Receptor Tie-2 (Tie2), TEK (gene 7010), sequence (Q02763 whole entry, looked up): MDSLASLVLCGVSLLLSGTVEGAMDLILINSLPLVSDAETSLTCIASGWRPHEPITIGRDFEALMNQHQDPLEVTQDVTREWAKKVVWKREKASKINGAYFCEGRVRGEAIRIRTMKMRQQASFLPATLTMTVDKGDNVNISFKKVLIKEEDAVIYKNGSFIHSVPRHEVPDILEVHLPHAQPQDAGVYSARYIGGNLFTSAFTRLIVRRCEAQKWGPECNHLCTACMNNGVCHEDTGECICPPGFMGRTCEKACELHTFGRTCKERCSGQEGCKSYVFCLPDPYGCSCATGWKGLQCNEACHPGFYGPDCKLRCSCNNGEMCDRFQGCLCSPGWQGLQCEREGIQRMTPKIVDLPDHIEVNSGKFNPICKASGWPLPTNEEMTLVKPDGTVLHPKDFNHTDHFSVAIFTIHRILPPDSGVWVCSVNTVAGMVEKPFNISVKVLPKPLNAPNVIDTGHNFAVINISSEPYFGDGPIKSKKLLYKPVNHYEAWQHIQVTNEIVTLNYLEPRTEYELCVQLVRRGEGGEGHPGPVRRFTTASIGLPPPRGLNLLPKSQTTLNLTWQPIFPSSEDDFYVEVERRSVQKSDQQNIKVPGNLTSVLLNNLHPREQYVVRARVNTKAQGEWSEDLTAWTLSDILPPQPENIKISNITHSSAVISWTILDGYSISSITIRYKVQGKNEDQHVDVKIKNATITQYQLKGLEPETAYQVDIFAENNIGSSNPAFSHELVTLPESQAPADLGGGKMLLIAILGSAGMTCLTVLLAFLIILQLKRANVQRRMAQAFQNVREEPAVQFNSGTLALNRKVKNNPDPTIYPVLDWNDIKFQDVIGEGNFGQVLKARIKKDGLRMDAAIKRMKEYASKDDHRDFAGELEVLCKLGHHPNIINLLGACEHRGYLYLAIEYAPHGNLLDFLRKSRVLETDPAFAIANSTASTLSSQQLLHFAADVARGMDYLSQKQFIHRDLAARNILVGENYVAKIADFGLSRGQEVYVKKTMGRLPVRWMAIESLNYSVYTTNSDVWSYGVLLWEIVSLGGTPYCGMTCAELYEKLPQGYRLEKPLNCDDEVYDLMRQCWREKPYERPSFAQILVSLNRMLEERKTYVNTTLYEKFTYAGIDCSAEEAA
Procedure: NVS_ENZ_hTie2 is a biochemical, single-readout assay that uses extracted gene-proteins in a cell-free assay. Measurements were taken 1 hour after chemical dosing in a 384-well plate.NVS_ENZ_hTie2 is one of one assay component(s) measured or calculated from the NVS_ENZ_hTie2 assay. It is designed to make measurements of enzyme activity, a form of enzyme reporter, as detected with fluorescence intensity signals by Fluorescence and electrophoretic mobility shift technology.Data from the assay component NVS_ENZ_hTie2 was analyzed into 1 assay endpoint. This assay endpoint, NVS_ENZ_hTie2, was analyzed in the positive analysis fitting direction relative to DMSO as the negative control and baseline of activity. Using a type of enzyme reporter, loss-of-signal activity can be used to understand changes in the enzymatic activity as they relate to the gene TEK. Furthermore, this assay endpoint can be referred to as a primary readout, because this assay has produced multiple assay endpoints where this one serves a enzymatic activity function. To generalize the intended target to other relatable targets, this assay endpoint is annotated to the kinase intended target family, where the subfamily is receptor tyrosine kinase.
Binding assays used specific radioligands (tritiated, iodinated) with non-radioactive competitive displacement ligands in agonist or antagonist protocols (as indicated) and various reference compounds and inhibitors to titrate specific binding to receptors and transporters. Most enzyme assays (CYPs, kinases, phosphatases, proteases, HDACs) used recombinant protein and specific substrates (fluorescence mostly, some colorimetric and radioactive) and inhibitors, followed by a biochemical separation of substrate and product. All assays for the biochemical HTS were initially run in duplicate at a single concentration (10 uM for CYP450 assays and 25 uM for all others). Assay-chemical combinations meeting a pre-defined threshold (e.g., 30% inhibition and other criteria defined below) were then run in singleton concentration-response format with maximum concentration of 20 uM for CYPs and 50 uM for all others. Each assay was run with positive and negative controls, and concurrent controls on every plate. The follow-up (secondary) screen tested active chemical-pairs in concentration series, as well as a few additional assays not tested in the primary screen, some selected negative inactives, and several cases re-run in the concentration series for confirmatory purposes.
In the case of `O=C(O)C(F)(F)C(F)(F)C(F)(F)C(F)(F)C(F)(F)C(F)(F)C(F)(F)F`, the AC50 is reported as 13.7 µM (active).
With `CC[C@H](C)[C@H]1O[C@]2(C=C[C@@H]1C)C[C@@H]1C[C@@H](C/C=C(\C)[C@@H](O[C@H]3C[C@H](OC)[C@@H](O[C@H]4C[C@H](OC)[C@@H](O)[C@H](C)O4)[C@H](C)O3)[C@@H](C)/C=C/C=C3\CO[C@@H]4[C@H](O)C(C)=C[C@@H](C(=O)O1)[C@]34O)O2` (tested in a mixture with another compound) the AC50 was 36.1 µM (active).
With `O=C(NC(=O)c1c(F)cccc1F)Nc1ccc(OC(F)(F)C(F)OC(F)(F)F)c(Cl)c1` (stereo not given) the outcome was “inactive”.
`Cc1cc(C)nc(NC(=O)NS(=O)(=O)c2ccccc2C(=O)OC2COC2)n1` was tested, and the outcome was “inactive”.
In the case of `CC(C)OC(=O)Nc1cccc(Cl)c1`, the outcome is reported as “inactive”.
In the case of `O=S(=O)(O)C(F)(F)C(F)(F)C(F)(F)C(F)(F)C(F)(F)C(F)(F)C(F)(F)C(F)(F)F`, the AC50 is reported as 8.09 µM (active) and 6.38 µM (active) and 5.3 µM (active).
In the case of `CNC(=O)CSP(=S)(OC)OC`, the outcome is reported as “inactive”.
In the case of `CC(C)(C)C(O)C(Oc1ccc(Cl)cc1)n1cncn1` (stereo not given), the outcome is reported as “inactive”.
For `Oc1cc(Cl)ccc1Oc1ccc(Cl)cc1Cl`, the outcome was “inactive”.
With `OCCOc1ccccc1` the outcome was “inactive”.
